Test results: PubChem BioAssay (NCI)
This is part of a sample that, as a whole, favours compounds with a hit. Of some 79,000 tested, about 15% had one in any assay. A number with no mark means an inactive call. Activity calls are given as the source filed them. No stated cut-off is given here; in the data, active means growth inhibition above about 70%; inactive means the rest.

Assay: NCI Yeast Anticancer Drug Screen. Data for the mlh1 rad18 strain (AID 175)
Conditions: S. cerevisiae mlh1 rad18 strain growth inhibition; at 50.0 µM; hits give high values
Outline: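 Genetically defined yeast (DNA repair-deficient) exposed to compounds; growth inhibition determined relative to vehicle.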

Row | Structure (SMILES) | growth inhibition
1 | CC1=C(CCC(C)CO)OC2CC3C4CCC5CC(O)CCC5(C)C4CCC3(C)C12 (stereo not given) | -16.4%
2 | COC(=O)c1nc(N)nc(C(=O)OC)c1C(=O)c1ccc(Cl)c(Cl)c1 | 10.6%
3 | CNC(=O)OCc1c(COC(=O)NC)c(-c2ccccc2)n(-c2ccccc2)c1C | 88.1% (active)
4 | C=C(C)COC(=O)COc1ccc(Cl)cc1 | 5.45%
5 | CCCNC(=S)/N=C\c1c(O)c2ccccc2oc1=O | -5.4%
6 | CCOC(=O)/C(C)=C1\N=C(c2ccccc2)OC(=NC2CCCCC2)N1C1CCCCC1 | 8.1%
7 | CCOC(=O)/C(C)=C(/C)Nc1ccccc1 | 2.7%
8 | O=C(CNC(=O)c1ccccc1)Nc1ccc([N+](=O)[O-])cc1 | 5.7%
9 | Nc1ccc(Nc2c3ccccc3nc3ccccc23)cc1 | 69.3%
10 | CC(C)(N=NC(C)(C)C(=O)NCCO)C(=O)NCCO | -0.65%
11 | CC(=O)c1ccc2ccccc2c1 | 16.2%
12 | Cc1ccc(CSCc2c(CSCc3ccc(C)cc3)c(CSCc3ccc(C)cc3)c(CSCc3ccc(C)cc3)c(CSCc3ccc(C)cc3)c2CSCc2ccc(C)cc2)cc1 | 6.85%
13 | O=C(NO)Oc1cccc2ccccc12 | 5.85%
14 | O=C1/C(=C/c2ccccc2)N=C2Sc3c(nc[nH]c3=O)N12 | -39.2%
15 | O=c1c(O)c(-c2ccccc2)oc2c(CP(=O)(O)O)cccc12 | -18%
16 | O=C(O)CCC(=O)Nc1ccccc1C(=O)O | -4.5%
17 | CC(C)OP(=O)(OC(C)C)c1ccc2c(c1)OCCOCCOCCOCCO2 | 21.4%
18 | O=C(OCC1OC(n2nc(SCc3ccccc3)c(=S)[nH]c2=O)C(OC(=O)c2ccccc2)C1OC(=O)c1ccccc1)c1ccccc1 (stereo not given) | 31.8%
19 | CCNC(=O)CCN(C(=O)O)S(=O)(=O)c1ccc(NC(=O)c2ccccc2)cc1 | -13.9%
20 | Cc1ccc(C(C)C)c(OCC2=NCCN2C)c1 | -10.2%

Row | Structure (SMILES) | growth inhibition
21 | C=C(C(=O)O)C1CC[C@@]2(C)CC(O)CC(=C)C2C1 (stereo not given in full) | 14.7%
22 | O=C1CCC2=NCc3c(ccc4ccccc34)N12 | -4%
23 | O=c1c(O)c(O)c1=O | -15.5%
24 | Cc1cc(=O)c2cc(-c3ccccc3)ccc2[nH]1 | 2%
25 | N#Cc1nc(COCc2ccccc2)oc1N | -10.9%
26 | COC(=O)c1ccc(/C=C/c2cc(O)ccc2O)cc1 | 75% (active)
27 | O=S(=O)(SSS(=O)(=O)c1ccc(Cl)c(Cl)c1)c1ccc(Cl)c(Cl)c1 | 11.7%
28 | CCCCOC(=O)CNC(=O)c1ccc(C)c(OCc2ccccc2)c1[N+](=O)[O-] | -17.6%
29 | COC1C2CC3C4(CCC5C6(C)CCCC53C(C14)N(C)C6)CC21CCC23C4C=C5C6=C(CCC5(CC42)C3O1)C1(C)CC(C6)CN(C)C1 (stereo not given) | 26.6%
30 | O=c1cc(C=Nc2ccc(-c3csc(-c4ccccc4)n3)cc2)[nH]c(=S)[nH]1 | 98% (active)
31 | C1OC2OC3OCOC3C2O1 (stereo not given) | -8.8%
32 | O=C1CCNC(=O)N1 | 23.4%
33 | CC1(C)NC(=O)N(CCCCCCN2C(=O)NC(C)(C)C2=O)C1=O | 8.6%
34 | CC(Br)C(=O)n1c2ccccc2c2ccccc21 (stereo not given) | 8.1%
35 | COC(=O)c1ccc(SCCC(=O)CO)cc1 | 23.9%
36 | S=C(Nc1ccccc1)Nc1ccc(NC(=S)Nc2ccccc2)cc1 | -52.2%
37 | NCCCOC12CC3CC(CC(C3)C1)C2 | 15.8%
38 | O=C(CC(=O)Nc1ccccc1)N/N=C/c1cc(N=Nc2ccc(Br)cc2)ccc1O | 29%
39 | CCOC(=O)c1nc(C)oc1C(=O)OCC | -3.85%
40 | O=c1oc2c(Cl)cc(Cl)cc2cc1-c1nc2ccccc2[nH]1 | 12.6%
